PubChem BioAssay (NCI)
The panel holds about 79,000 compounds, 15% with a hit somewhere; the sample as a whole holds those more often. The source made the active and inactive calls. Rule as the data show it: active = growth inhibition above about 70%; inactive = the rest.

Legend:
[1] = NCI Yeast Anticancer Drug Screen. Data for the rad52 strain (AID 147);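 also: 0% = growth of vehicle-treated control cultures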; settings: S. cerevisiae rad52 mutant growth inhibition, hits give high values
Outline: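 Inhibition of yeast growth, referenced to vehicle controls, was the measured output for a strain with defective DNA damage repair.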

[2] = NCI Yeast Anticancer Drug Screen. Data for the wt1 strain (AID 149);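 also: 0% = growth of vehicle-treated wt1 cultures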; settings: S. cerevisiae wt1 strain (SPY 50644) growth inhibition, hits give high values
Outline: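 Readout: yeast growth inhibition, normalised to vehicle controls, in the wt1 strain exposed to test compounds.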

[3] = NCI Yeast Anticancer Drug Screen. Data for the rad50EPP+ strain (AID 151);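 also: 0% = growth of vehicle-treated control cultures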; settings: S. cerevisiae rad50 mutant strain, hits give high values
Outline: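 Genetically defined yeast (rad50EPP+, DNA damage repair alteration) is grown with compound, and inhibition of growth is expressed relative to vehicle-treated controls.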

[4] = NCI Yeast Anticancer Drug Screen. Data for the mgt1 strain (AID 153); settings: S. cerevisiae mgt1 mutant growth inhibition, hits give high values
Outline: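 In the mgt1 strain, test compounds were added and growth inhibition was determined relative to vehicle-treated controls.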

[5] = NCI Yeast Anticancer Drug Screen. Data for the rad50 strain (AID 155);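 also: 0% = growth of vehicle-only cultures of the same strain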; settings: S. cerevisiae rad50 strain growth inhibition, hits give high values
Outline: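 Compounds were tested on a yeast strain with an engineered DNA damage repair alteration; the reported value is growth inhibition normalised to vehicle treatment.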

[6] = NCI Yeast Anticancer Drug Screen. Data for the mec2-1 strain (AID 157); settings: S. cerevisiae mec2-1 strain, hits give high values
Outline: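 Each compound was tested on mec2-1 yeast, a strain altered in DNA damage repair or cell cycle control. Growth inhibition is reported relative to vehicle.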

[7] = NCI Yeast Anticancer Drug Screen. Data for the rad14 strain (AID 159);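 also: 0% = growth of vehicle-treated control cultures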; settings: S. cerevisiae rad14 strain growth inhibition, hits give high values
Outline: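 Compound-treated yeast with a defined DNA-repair lesion; growth inhibition normalised to vehicle-treated cultures.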

[8] = NCI Yeast Anticancer Drug Screen. Data for the sgs1 mgt1 strain (AID 161);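 also: 0% = growth of cultures given vehicle only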; settings: S. cerevisiae sgs1 mgt1 strain, hits give high values
Outline: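 Genetically altered yeast, compound exposure, growth inhibition relative to vehicle.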

[9] = NCI Yeast Anticancer Drug Screen. Data for the CLN2oe strain (AID 163);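 also: 0% = growth of vehicle-only control cultures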; settings: S. cerevisiae CLN2oe strain, hits give high values
Outline: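 First, the altered yeast strain was treated with each compound; second, its growth was measured; finally, inhibition was derived by comparison with vehicle controls.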

[10] = NCI Yeast Anticancer Drug Screen. Data for the cln2 rad14 strain (AID 165);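 also: 0% = growth equal to vehicle treated cultures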; settings: S. cerevisiae cln2 rad14 strain, hits give high values
Outline: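 Test compounds were added to cln2 rad14 yeast cultures; inhibition of growth was then determined by comparison with vehicle treatment.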

[11] = NCI Yeast Anticancer Drug Screen. Data for the bub3 strain (AID 167); settings: S. cerevisiae bub3 mutant strain, hits give high values
Outline: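 Growth of a checkpoint-deficient yeast mutant is measured after compound exposure. Values represent inhibition relative to vehicle.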

[12] = NCI Yeast Anticancer Drug Screen. Data for the wt2 strain (AID 169);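 also: 0% = growth of vehicle-treated yeast cultures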; settings: S. cerevisiae wt2 strain growth inhibition, hits give high values
Outline: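 The panel's yeast strains carry defined changes in DNA repair or cell cycle genes. Each strain is grown with compound, and growth loss is scored relative to vehicle.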

[13] = NCI Yeast Anticancer Drug Screen. Data for the mlh1 strain (AID 171);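 also: 0% = growth of vehicle-treated control cultures of the same strain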; settings: S. cerevisiae mlh1 strain growth inhibition, hits give high values
Outline: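 Inhibition values reflect reduced yeast growth in the presence of compound, referenced to vehicle controls, using a strain chosen for its alteration in DNA repair or cell cycle control.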

[14] = NCI Yeast Anticancer Drug Screen. Data for the sgs1 strain (AID 173);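 also: 0% = growth of vehicle-only control cultures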; settings: S. cerevisiae sgs1 mutant, hits give high values
Outline: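 Vehicle-treated cultures served as reference for growth inhibition of a yeast strain altered in DNA damage repair or cell cycle control after compound exposure.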

[15] = NCI Yeast Anticancer Drug Screen. Data for the mlh1 rad18 strain (AID 175); settings: S. cerevisiae mlh1 rad18 strain growth inhibition, hits give high values
Outline: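 Inhibition values reflect reduced growth of mutant yeast versus vehicle-treated controls following compound exposure; the mutations affect DNA damage repair.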

[16] = NCI Yeast Anticancer Drug Screen. Data for the rad18 strain (AID 177); settings: S. cerevisiae rad18 mutant growth inhibition, hits give high values
Outline: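 Steps: expose repair-mutant yeast to compound; measure growth; express as inhibition relative to vehicle control.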

[17] = at 5.0 µM (retest, dose inferred, filed as 0.5)
[18] = at 50.0 µM (retest, dose inferred, filed as 5.0)

Measured: growth inhibition

COc1cc(/C=N/Nc2nnc3c4ccccc4c4ncccc4c3n2)cc(OC)c1OC
inactive: [1]; at 1.2 µM 40% | [1]; at 3.7 µM 51% | [2]; at 1.2 µM -22% | [2]; at 3.7 µM -1% | [2]; at 11.0 µM -1% | [2]; at 33.0 µM 4% | [2]; at 100.0 µM 9% | [3]; at 1.2 µM 20% | [3]; at 3.7 µM 36% | [3]; at 11.0 µM 58% | [4]; at 1.2 µM 0% | [4]; at 3.7 µM 1% | [4]; at 11.0 µM 3% | [4]; at 33.0 µM 5% | [4]; at 100.0 µM 6% | [5]; at 1.2 µM 18% | [5]; at 3.7 µM 36% | [5]; [17] 4% | [5]; at 11.0 µM 66% | [5]; [18] 62% | [6]; at 1.2 µM 15% | [6]; at 3.7 µM 1% | [6]; [17] -2% | [6]; at 11.0 µM 3% | [6]; at 33.0 µM 9% | [6]; [18] -5% | [6]; at 50.0 µM 22.1% | [6]; at 100.0 µM 11% | [7]; at 1.2 µM -1% | [7]; at 3.7 µM 2% | [7]; at 11.0 µM 5% | [7]; at 33.0 µM 8% | [7]; at 100.0 µM 14% | [8]; [17] -5% | [8]; [18] -2% | [8]; at 50.0 µM 34% | [9]; at 1.2 µM -8% | [9]; at 3.7 µM -2% | [9]; at 11.0 µM -2% | [9]; at 33.0 µM -3% | [9]; at 100.0 µM 1% | [10]; [17] -7% | [10]; [18] -6% | [10]; at 50.0 µM 47.8% | [11]; at 1.2 µM -1% | [11]; at 3.7 µM -1% | [11]; [17] 1% | [11]; at 11.0 µM -4% | [11]; at 33.0 µM -11% | [11]; [18] -16% | [11]; at 50.0 µM 6.55% | [11]; at 100.0 µM -8% | [12]; at 1.2 µM -5% | [12]; at 3.7 µM -1% | [12]; at 11.0 µM -2% | [12]; at 33.0 µM -3% | [12]; at 100.0 µM -4% | [13]; at 1.2 µM -1% | [13]; at 3.7 µM 0% | [13]; at 11.0 µM -2% | [13]; at 33.0 µM 3% | [13]; at 100.0 µM 6% | [14]; at 1.2 µM 2% | [14]; at 3.7 µM 5% | [14]; at 11.0 µM 4% | [14]; at 33.0 µM 9% | [14]; at 100.0 µM 10% | [15]; [17] -25% | [15]; [18] -8% | [15]; at 50.0 µM 55.6% | [16]; at 1.2 µM 11% | [16]; at 3.7 µM 8% | [16]; at 11.0 µM 21% | [16]; at 33.0 µM 29% | [16]; at 100.0 µM 30%
active: [1]; at 11.0 µM 81% | [1]; at 33.0 µM 74% | [1]; at 100.0 µM 89% | [3]; at 33.0 µM 80% | [3]; at 100.0 µM 84% | [5]; at 33.0 µM 81% | [5]; at 50.0 µM 93% | [5]; at 100.0 µM 86%

CCC(C)OC(=O)Nc1ccc(C)c(NC(=O)OC(C)CC)c1 (stereo unspecified)
inactive: [1]; at 1.2 µM -1% | [1]; at 3.7 µM -1% | [1]; at 11.0 µM 3% | [1]; at 33.0 µM 9% | [2]; at 1.2 µM -3% | [2]; at 3.7 µM 0% | [2]; at 11.0 µM -5% | [2]; at 33.0 µM 2% | [3]; at 1.2 µM -2% | [3]; at 3.7 µM -5% | [3]; at 11.0 µM -1% | [3]; at 33.0 µM 11% | [4]; at 1.2 µM -2% | [4]; at 3.7 µM -2% | [4]; at 11.0 µM -1% | [4]; at 33.0 µM 1% | [5]; at 1.2 µM 1% | [5]; at 3.7 µM 1% | [5]; [17] 4% | [5]; at 11.0 µM 2% | [5]; at 33.0 µM 9% | [5]; at 50.0 µM 54% | [6]; at 1.2 µM -2% | [6]; at 3.7 µM 0% | [6]; [17] -11% | [6]; at 11.0 µM -2% | [6]; at 33.0 µM 2% | [6]; [18] 18% | [7]; at 1.2 µM 0% | [7]; at 3.7 µM 2% | [7]; at 11.0 µM 1% | [7]; at 33.0 µM 6% | [8]; [17] 1% | [9]; at 1.2 µM 3% | [9]; at 3.7 µM 2% | [9]; at 11.0 µM 7% | [9]; at 33.0 µM 22% | [10]; [17] -4% | [11]; at 1.2 µM -3% | [11]; at 3.7 µM -2% | [11]; [17] 2% | [11]; at 11.0 µM -3% | [11]; at 33.0 µM 4% | [12]; at 1.2 µM 0% | [12]; at 3.7 µM 1% | [12]; at 11.0 µM -2% | [12]; at 33.0 µM 6% | [13]; at 1.2 µM -1% | [13]; at 3.7 µM -3% | [13]; at 11.0 µM -5% | [13]; at 33.0 µM 2% | [14]; at 1.2 µM -5% | [14]; at 3.7 µM -5% | [14]; at 11.0 µM -5% | [14]; at 33.0 µM 9% | [15]; [17] 12% | [16]; at 1.2 µM -4% | [16]; at 3.7 µM -5% | [16]; at 11.0 µM -8% | [16]; at 33.0 µM 6%
active: [1]; at 100.0 µM 96% | [2]; at 100.0 µM 73% | [3]; at 100.0 µM 74% | [4]; at 100.0 µM 96% | [5]; [18] 76% | [5]; at 100.0 µM 96% | [6]; at 50.0 µM 76% | [6]; at 100.0 µM 90% | [7]; at 100.0 µM 94% | [8]; [18] 85% | [8]; at 50.0 µM 79.4% | [9]; at 100.0 µM 95% | [10]; [18] 74% | [10]; at 50.0 µM 80% | [11]; [18] 83% | [11]; at 50.0 µM 75% | [11]; at 100.0 µM 94% | [12]; at 100.0 µM 96% | [13]; at 100.0 µM 96% | [14]; at 100.0 µM 96% | [15]; [18] 89% | [15]; at 50.0 µM 79.5% | [16]; at 100.0 µM 96%

N#CC(=Nc1ccccc1F)Nc1ccccc1F
inactive: [1]; at 1.2 µM -3% | [1]; at 3.7 µM -3% | [1]; at 11.0 µM -2% | [1]; at 33.0 µM 8% | [1]; at 100.0 µM 9% | [2]; at 1.2 µM -5% | [2]; at 3.7 µM -3% | [2]; at 11.0 µM -11% | [2]; at 33.0 µM -10% | [2]; at 100.0 µM -7% | [3]; at 1.2 µM 6% | [3]; at 3.7 µM 11% | [3]; at 11.0 µM 21% | [3]; at 33.0 µM 29% | [3]; at 100.0 µM 20% | [4]; at 1.2 µM -5% | [4]; at 3.7 µM -4% | [4]; at 11.0 µM -4% | [4]; at 33.0 µM 2% | [4]; at 100.0 µM -2% | [5]; at 1.2 µM 0% | [5]; at 3.7 µM 2% | [5]; [17] -6% | [5]; at 11.0 µM -1% | [5]; at 33.0 µM 5% | [5]; [18] -1% | [5]; at 50.0 µM -2.35% | [5]; at 100.0 µM 5% | [6]; at 1.2 µM -4% | [6]; at 3.7 µM -1% | [6]; [17] -4% | [6]; at 11.0 µM -4% | [6]; at 33.0 µM 8% | [6]; [18] 8% | [6]; at 50.0 µM -2.55% | [6]; at 100.0 µM 10% | [7]; at 1.2 µM -5% | [7]; at 3.7 µM -4% | [7]; at 11.0 µM -4% | [7]; at 33.0 µM 10% | [7]; at 100.0 µM 12% | [8]; [17] -3% | [8]; [18] 15% | [8]; at 50.0 µM 12.1% | [9]; at 1.2 µM 1% | [9]; at 3.7 µM 0% | [9]; at 11.0 µM 5% | [9]; at 33.0 µM 11% | [9]; at 100.0 µM 26% | [10]; [17] -1% | [10]; [18] -3% | [10]; at 50.0 µM -0.6% | [11]; at 1.2 µM -3% | [11]; at 3.7 µM -3% | [11]; [17] -2% | [11]; at 11.0 µM -1% | [11]; at 33.0 µM 5% | [11]; [18] 3% | [11]; at 50.0 µM 8.55% | [11]; at 100.0 µM -2%
